Growth data for 40 molecules are collected here from PubChem BioAssay (NCI).

Each structure is given as a SMILES string. The panel holds about 83,000 compounds, 20% with a hit somewhere; the sample as a whole holds those more often.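 Method: cells in 96-well plates; compound added at one concentration; 48 h incubation; percent growth measured; values under 10 scored active.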 The source made the active and inactive calls.

The assay relates to CCRF-CEM leukemia. The assay is described as follows: NCI-60 one-dose screen, 48 h (100 = growth as untreated, 0 = no growth, -100 = all killed). As to conditions: 10 µM unless noted. The procedure:
Growth inhibition of the CCRF-CEM human tumor cell line is measured as a screen for anti-cancer activity. Cells are grown in 96 well plates and exposed to the test compound for 48 hours. Compounds are tested at a single concentration, which is 10^-5 M for most compounds. The reported endpoint is percent growth (GI% or GIPRCNT), where numbers from 0 - 100% represent growth inhibition, and numbers from -100% - 0 represent cell death. For example, a value of 40 represents 60% growth inhibition. A value of 0 means no net growth occurred over the course of the experiment. A value of -40 indicates 40% of cells at the beginning of the experiment died by the end of the experiment. A value of -100 means all cells are dead at the end of the experiment.
NCI-60 Human Tumor Cell Lines Screen was performed using the standard one-dose NCI protocol, which is described in more detail at https://dtp.cancer.gov/discovery_development/nci-60/default.htm.
Compounds with GIPRCNT values below 10 were considered active. Activity score was based on GIPRCNT using the following formula: […]
Score is 0 for GIPRCNT values of 100 or above, 50 for GIPRCNT values of 0, and 100 for GIPRCNT values of -100.
For the molecule `Nc1c(C(=O)Nc2ccccc2F)sc2nc3c(cc12)CCCC3`, the growth is 22.5% (inactive). Next, `C=C1C(=O)O[C@H]2[C@H]1CC/C(COC(=O)NCc1ccc(Cn3c(=O)sn(CCCCC)c3=O)cc1)=C\CC[C@@]1(C)O[C@@H]21`: -22% (active); `Nc1nc2ccccc2c2c(=O)c3cccc(Cl)c3sc12`: 96.3% (inactive); `N#Cc1c(-c2ccccc2)[nH]c2ncc(-c3ccccc3)n2c1=O`: 104% (inactive).

For the molecule `O=C(Nc1cccc(-c2ccc(Cl)c(C(F)(F)F)c2)c1)C1CCN(Cc2cccc3cccnc23)CC1`, the growth is 4.08% (active). Turning to `Cc1cn(-c2cc(NC(=O)c3cccc(C#Cc4cccc5[nH]nc(N)c45)c3)cc(C(F)(F)F)c2)cn1`, the growth was 15% (inactive). On to `CCOC(=O)C(=O)C(C(=O)OCC)c1ccccc1` (stereo not given), for which the growth is 90.4% (inactive).

`COc1ccc(C2CC(c3ccc(Nc4nc(Nc5ccccc5)nc(Nc5ccccc5)n4)cc3)=NN2C(C)=O)cc1` (stereo not given): the growth was 88.6% (inactive).

In the case of `CC1=NC2=Nn3c(c4cnn(-c5ccccc5)c4n/c3=N\N)NN2C(c2ccccc2)=C1`, the growth was 101% (inactive).

`CCCCCCCCCc1ccc(OCCOCCOCCOCCOCCOCCOCCOCCOCCO)cc1`: the growth was -22.2% (active).

Regarding `CCOC(=O)c1cc(C(=O)c2cc(OC)c(OC)c(OC)c2)n2ncccc12`, the growth was 11% (inactive).

As for `COc1cc(-c2nccc3[nH]c(-c4ccc5cc[nH]c5c4)nc23)cc(OC)c1OC`, the growth is 5.28% (active). Turning to `COc1ccc(Nc2ncc(Br)c(NCCCNC(=O)C3CCCC3)n2)cc1`, the growth is 27.1% (inactive).

Turning to `C#CCOc1ccc2ncnc(Nc3ccc(NC(=O)C=C)cc3)c2c1`, the growth was -39.5% (active). Regarding `C=CCn1c(C)nc2ccc(Nc3nc(Nc4ccc5nc(C)n(CC=C)c5c4)c4ccccc4n3)cc21`, the growth was -20.8% (active). In the case of `N#CC(C#N)N=Nc1ccc(Br)cc1`, the growth is 9.65% (active).

Take `CCCCCCCCCCC(CN(CC)CC)C(O)c1ccccc1` (stereo not given): the growth is 4.36% (active). As for `Nc1c(C(=O)Nc2ccccc2C(F)(F)F)sc2nc3c(cc12)CCC3`, the growth is 101% (inactive). Under `COc1ccc(/C=C(\C#N)n2nnc3cc(F)c(F)cc32)cc1` stands 24.3% (inactive); under `Oc1c(Br)cc(Br)c2ccc(Cn3cc(-c4ccccc4C(F)(F)F)nn3)nc12`, 28.7% (inactive); under `Cc1cc(N2CCCCC2)cc(C)c1-c1csc(NC(=O)c2ccncc2)n1`, 47.3% (inactive). With `O=C1/C(=C/c2ccccc2O)CC/C1=C\c1ccccc1O`, the growth was 1.74% (active). In the case of `O=C(CN1C(=O)S/C(=C\C(Cl)=C\c2ccccc2)C1=O)NCCc1ccc(O)cc1`, the growth is 6.23% (active). As for `c1ccc2cc(C[n+]3ccn(CCCCCCCCCCn4cc[n+](Cc5ccc6ccccc6c5)c4)c3)ccc2c1`, the growth is -4.14% (active). `Cn1ccnc1C(=O)/C=C/c1ccc(C(=O)Nc2ccccc2O)cc1`: the growth was -9.45% (active).

With `COc1cccc(/C=C2\COc3ccc(O)c(O)c3C2=O)c1`, the growth is 3.04% (active).

On to `O=c1[nH]c(-c2ccccc2)nc2sc3cc(O)ccc3c12`, for which the growth was 73.1% (inactive). Consider `C=CC(=O)N1CCN(c2cccc(Oc3nccc(Nc4nnc(-c5ccc(Br)cc5)s4)n3)c2)CC1`, for which the growth was 69.5% (inactive). For `O=C(NCCNc1nccc(Nc2ccc(S(=O)(=O)Nc3ccccn3)cc2)n1)c1cccc([N+](=O)[O-])c1`, the growth is 101% (inactive). Regarding `C/C(=N\O)c1ccc(Cl)cc1`, the growth was 118% (inactive). As for `O=C(CSC(=S)n1cnnc1)NC(=O)c1ccccc1`, the growth is 99.2% (inactive). Regarding `O=C(Nc1ccc(Oc2cccc(F)c2)c(Cl)c1)c1cccnc1`, the growth is 24% (inactive).

For the molecule `c1ccc(-c2oc(-c3ccccc3)c(CN3CCCCC3)c2CN2CCCCC2)cc1`, the growth is 24.1% (inactive).

Regarding `COCCn1cc(-c2nc(-c3cc4cccnc4[nH]3)cs2)c2cc(OC)ccc21`, the growth was 12.4% (inactive). Under `COc1ccc(/C=C(\C#N)n2nnc3cc(Cl)ccc32)cc1` stands 12.4% (inactive); under `O=C1/C(=C/c2cccc(F)c2)CN(C(=O)C(Cl)Cl)C/C1=C\c1cccc(F)c1`, 0.153% (active). For the molecule `COc1cc(C2CC(c3ccc(Nc4nc(Nc5ccc(Cl)cc5)nc(Nc5ccc(Cl)cc5)n4)cc3)=NN2C(C)=O)cc(OC)c1OC` (stereo not given), the growth was 101% (inactive). Turning to `COc1ccc(Nc2nnc(-c3ccc(OC)c(OC)c3)o2)cc1`, the growth is 86.8% (inactive). Under `CCCCNCCCCCNc1cc(OC)cc2cccnc12` stands 106% (inactive). Next, `COc1cc2c(cc1OCCCN1CCN(CCCOc3cc4c(cc3OC)C(=O)N3CCC[C@H]3C=N4)CC1)C=CC(C)(C)O2`: -48.6% (active).
